# Tests used:
# Experiment in all cases: DAPPL (digital affinity profiling via proximity ligation, sequencing); 10 mM Tris-HCl pH 7.5, 50 mM NaCl, 1 mM DTT, 4% glycerol, room temperature, 30 min; GST-TFs on glutathione beads, 16-mer random dsDNA library, 0.1% formaldehyde crosslink after washing; high values mean tight binding
# Conditions in all cases: protein: recombinant; tags: N-terminal GST; dsDNA, one strand shown
# ERG = target: T1, ERG (Homo sapiens, UniProt P11308 1-479)
# T1 sequence: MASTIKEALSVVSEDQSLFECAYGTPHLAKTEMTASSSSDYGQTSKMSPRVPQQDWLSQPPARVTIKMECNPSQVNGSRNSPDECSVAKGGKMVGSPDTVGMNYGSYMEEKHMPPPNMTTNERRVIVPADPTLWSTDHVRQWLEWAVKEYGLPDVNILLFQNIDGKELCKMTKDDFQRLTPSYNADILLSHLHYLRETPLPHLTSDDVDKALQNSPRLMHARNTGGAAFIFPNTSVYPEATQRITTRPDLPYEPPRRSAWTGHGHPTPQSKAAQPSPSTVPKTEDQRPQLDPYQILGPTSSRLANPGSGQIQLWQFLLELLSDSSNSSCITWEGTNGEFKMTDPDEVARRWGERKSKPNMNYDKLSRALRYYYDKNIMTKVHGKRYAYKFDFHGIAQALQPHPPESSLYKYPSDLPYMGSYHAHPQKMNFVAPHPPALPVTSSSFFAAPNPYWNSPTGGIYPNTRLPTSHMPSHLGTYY
# Procedure, shortened: (§1)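 Human transcription factors were made in yeast as GST fusions, captured on glutathione beads and barcoded with DNA. With a tag-only sample included, the pool was incubated with 200 nmole of a random double-stranded 16-mer DNA library in Tris/NaCl/DTT/glycerol buffer at room temperature for 30 min, then crosslinked with 0.1% formaldehyde after washing, ligated by proximity, amplified and sequenced. For binding signal, each hexamer's read frequency for a factor is divided by its frequency for the tag-only sample.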
# EHF = target: T2, EHF (Homo sapiens, UniProt Q9NZC4 1-300)
# T2 sequence: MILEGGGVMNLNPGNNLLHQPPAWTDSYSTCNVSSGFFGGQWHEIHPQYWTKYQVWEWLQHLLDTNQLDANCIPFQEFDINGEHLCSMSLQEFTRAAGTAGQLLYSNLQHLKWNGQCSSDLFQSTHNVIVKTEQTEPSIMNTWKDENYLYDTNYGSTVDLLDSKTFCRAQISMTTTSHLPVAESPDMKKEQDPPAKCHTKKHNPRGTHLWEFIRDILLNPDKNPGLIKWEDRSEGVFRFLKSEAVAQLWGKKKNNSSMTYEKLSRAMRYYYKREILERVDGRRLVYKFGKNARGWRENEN
# Procedure, shortened: as §1
# SPI1 = SPI1 (Homo sapiens, UniProt P17947 1-270)
# Procedure, shortened: as §1
# SPIB = SPIB (Homo sapiens, UniProt Q01892 1-262)
# SPIB, sequence (Q01892 whole entry): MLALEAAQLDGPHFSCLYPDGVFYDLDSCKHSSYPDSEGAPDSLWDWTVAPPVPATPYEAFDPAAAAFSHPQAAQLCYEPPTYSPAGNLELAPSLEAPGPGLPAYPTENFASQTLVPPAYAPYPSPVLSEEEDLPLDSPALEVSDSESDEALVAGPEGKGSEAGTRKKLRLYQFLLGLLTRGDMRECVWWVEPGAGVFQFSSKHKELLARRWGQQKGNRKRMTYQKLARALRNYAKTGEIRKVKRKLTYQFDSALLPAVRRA
# Procedure, shortened: as §1
# SPIC = target: T3, SPIC (Homo sapiens, UniProt Q8N5J4 1-248)
# T3 sequence: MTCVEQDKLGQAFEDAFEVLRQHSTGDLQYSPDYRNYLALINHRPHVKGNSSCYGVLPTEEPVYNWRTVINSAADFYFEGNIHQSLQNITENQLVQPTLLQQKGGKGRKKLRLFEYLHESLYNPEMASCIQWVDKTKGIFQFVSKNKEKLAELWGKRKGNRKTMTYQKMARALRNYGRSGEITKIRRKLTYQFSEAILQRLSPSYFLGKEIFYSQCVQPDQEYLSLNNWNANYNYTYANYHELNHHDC
# Procedure, shortened: as §1
# ELF3 = target: T4, ELF3 (Homo sapiens, UniProt P78545 1-371)
# T4 sequence: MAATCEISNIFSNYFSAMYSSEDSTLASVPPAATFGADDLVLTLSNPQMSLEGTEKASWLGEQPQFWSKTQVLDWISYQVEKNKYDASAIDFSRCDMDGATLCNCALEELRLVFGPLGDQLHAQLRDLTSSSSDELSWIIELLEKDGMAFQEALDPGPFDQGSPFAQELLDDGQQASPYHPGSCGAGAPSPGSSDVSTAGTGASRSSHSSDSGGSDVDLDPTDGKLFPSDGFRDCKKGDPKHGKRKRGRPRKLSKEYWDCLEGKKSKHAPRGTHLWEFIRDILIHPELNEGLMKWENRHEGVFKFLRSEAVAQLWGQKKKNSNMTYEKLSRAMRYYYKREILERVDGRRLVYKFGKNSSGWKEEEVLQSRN
# Procedure, shortened: as §1
# ETV7 = target: T5, ETV7 (Homo sapiens, UniProt Q9Y603 1-341)
# T5 sequence: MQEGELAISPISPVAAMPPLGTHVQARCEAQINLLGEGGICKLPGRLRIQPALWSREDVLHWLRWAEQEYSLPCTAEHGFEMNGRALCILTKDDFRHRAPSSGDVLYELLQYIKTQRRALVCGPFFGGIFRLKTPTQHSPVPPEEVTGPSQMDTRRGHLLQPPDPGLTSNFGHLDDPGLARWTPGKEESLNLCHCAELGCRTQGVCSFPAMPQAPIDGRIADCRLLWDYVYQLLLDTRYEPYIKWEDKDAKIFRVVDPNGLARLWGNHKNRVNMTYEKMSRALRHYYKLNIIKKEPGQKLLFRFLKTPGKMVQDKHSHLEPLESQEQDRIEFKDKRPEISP
# Procedure, shortened: as §1
# ELF5 = target: T6, ELF5 (Homo sapiens, UniProt Q9UKW6-2 1-255)
# T6 sequence: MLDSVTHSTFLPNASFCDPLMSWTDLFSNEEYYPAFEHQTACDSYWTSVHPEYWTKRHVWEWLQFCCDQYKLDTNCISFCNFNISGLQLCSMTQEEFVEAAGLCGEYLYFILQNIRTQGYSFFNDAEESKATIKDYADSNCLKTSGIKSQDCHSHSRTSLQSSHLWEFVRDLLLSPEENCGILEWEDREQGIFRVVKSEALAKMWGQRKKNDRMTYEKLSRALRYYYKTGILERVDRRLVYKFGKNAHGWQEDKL
# Procedure, shortened: as §1
# ETV6 = ETV6 (Homo sapiens, UniProt P41212 1-452)
# ETV6, sequence (P41212 whole entry): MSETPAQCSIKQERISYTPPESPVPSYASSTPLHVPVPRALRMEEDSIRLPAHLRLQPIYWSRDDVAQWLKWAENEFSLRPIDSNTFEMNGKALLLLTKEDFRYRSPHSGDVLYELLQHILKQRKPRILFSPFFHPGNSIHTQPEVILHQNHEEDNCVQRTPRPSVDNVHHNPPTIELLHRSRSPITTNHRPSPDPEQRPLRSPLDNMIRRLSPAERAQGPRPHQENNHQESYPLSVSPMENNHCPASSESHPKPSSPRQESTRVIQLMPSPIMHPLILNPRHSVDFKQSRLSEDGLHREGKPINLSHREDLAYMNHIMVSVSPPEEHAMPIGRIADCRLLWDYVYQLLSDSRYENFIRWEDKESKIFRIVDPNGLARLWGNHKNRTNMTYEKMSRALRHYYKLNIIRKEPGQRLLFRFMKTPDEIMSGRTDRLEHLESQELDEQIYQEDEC
# Procedure, shortened: as §1
# SPDEF = target: T7, SPDEF (Homo sapiens, UniProt O95238 1-335)
# T7 sequence: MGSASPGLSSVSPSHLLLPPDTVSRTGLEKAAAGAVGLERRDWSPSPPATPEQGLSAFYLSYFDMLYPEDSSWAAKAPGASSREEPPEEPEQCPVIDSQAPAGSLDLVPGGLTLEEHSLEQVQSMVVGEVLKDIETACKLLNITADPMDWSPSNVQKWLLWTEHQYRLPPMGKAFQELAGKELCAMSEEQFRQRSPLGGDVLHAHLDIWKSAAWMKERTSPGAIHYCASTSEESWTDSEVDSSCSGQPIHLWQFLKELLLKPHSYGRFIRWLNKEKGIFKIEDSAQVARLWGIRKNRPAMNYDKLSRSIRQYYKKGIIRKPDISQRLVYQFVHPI
# Procedure, shortened: as §1
# ELK3 = target: T8, ELK3 (Homo sapiens, UniProt P41970 1-407)
# T8 sequence: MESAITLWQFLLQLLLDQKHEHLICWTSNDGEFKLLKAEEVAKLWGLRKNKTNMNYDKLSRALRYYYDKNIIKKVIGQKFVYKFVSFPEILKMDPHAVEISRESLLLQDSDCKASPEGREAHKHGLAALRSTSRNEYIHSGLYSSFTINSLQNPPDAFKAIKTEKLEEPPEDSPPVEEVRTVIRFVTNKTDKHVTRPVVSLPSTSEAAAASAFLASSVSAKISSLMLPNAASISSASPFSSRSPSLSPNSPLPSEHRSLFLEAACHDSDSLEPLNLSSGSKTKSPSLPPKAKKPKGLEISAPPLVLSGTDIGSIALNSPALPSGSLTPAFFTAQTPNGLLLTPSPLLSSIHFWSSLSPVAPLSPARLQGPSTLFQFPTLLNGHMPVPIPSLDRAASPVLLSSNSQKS
# Procedure, shortened: as §1
# ETV2 = target: T9, ETV2 (Homo sapiens, UniProt O00321 1-342)
# T9 sequence: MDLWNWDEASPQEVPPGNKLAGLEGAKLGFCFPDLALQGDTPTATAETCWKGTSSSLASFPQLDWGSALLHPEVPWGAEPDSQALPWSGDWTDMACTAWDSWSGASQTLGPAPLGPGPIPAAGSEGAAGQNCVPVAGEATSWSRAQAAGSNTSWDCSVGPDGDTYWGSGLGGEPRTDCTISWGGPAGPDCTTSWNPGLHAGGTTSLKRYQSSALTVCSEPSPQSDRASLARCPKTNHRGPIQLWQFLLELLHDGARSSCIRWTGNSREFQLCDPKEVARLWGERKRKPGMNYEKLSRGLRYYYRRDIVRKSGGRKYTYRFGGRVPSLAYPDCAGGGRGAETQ
# Procedure, shortened: as §1
# ERF = target: T10, ERF (Homo sapiens, UniProt P50548 1-548)
# T10 sequence: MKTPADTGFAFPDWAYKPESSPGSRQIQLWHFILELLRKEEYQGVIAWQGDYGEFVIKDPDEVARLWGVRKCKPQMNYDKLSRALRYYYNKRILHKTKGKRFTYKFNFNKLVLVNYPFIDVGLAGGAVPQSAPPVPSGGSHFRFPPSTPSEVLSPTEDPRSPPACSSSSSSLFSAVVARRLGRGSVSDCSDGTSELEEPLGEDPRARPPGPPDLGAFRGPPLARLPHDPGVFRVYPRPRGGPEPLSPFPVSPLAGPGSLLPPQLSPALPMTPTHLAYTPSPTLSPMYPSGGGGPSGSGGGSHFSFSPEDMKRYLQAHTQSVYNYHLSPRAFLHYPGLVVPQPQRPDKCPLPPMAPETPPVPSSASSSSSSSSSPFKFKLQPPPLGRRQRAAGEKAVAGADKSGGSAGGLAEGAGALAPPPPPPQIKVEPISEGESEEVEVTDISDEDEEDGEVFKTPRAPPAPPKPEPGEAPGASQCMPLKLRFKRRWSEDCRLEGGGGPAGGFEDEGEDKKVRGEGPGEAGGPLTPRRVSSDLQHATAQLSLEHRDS
# Procedure, shortened: as §1
# ETS2 = target: T11, ETS2 (Homo sapiens, UniProt P15036 1-469)
# T11 sequence: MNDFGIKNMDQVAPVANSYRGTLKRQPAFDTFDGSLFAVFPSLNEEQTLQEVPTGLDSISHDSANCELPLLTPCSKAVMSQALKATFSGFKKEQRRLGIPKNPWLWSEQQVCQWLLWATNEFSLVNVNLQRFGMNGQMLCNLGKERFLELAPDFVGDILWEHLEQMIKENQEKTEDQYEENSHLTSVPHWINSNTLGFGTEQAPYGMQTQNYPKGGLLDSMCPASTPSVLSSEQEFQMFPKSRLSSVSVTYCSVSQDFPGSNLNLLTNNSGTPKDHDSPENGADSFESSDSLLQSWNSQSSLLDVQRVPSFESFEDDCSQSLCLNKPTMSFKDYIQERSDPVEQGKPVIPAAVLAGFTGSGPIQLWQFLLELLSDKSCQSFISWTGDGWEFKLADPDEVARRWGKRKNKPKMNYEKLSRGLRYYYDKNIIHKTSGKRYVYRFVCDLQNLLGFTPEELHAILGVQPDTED
# Procedure, shortened: as §1
sequence,measurement,setting,value
AGGGAA,binding signal,ERG,"1.02 fold enrichment (6-mer frequency, TF over GST control)"
same,binding signal,EHF,"1.04 fold enrichment (6-mer frequency, TF over GST control)"
same,binding signal,SPI1,"1.39 fold enrichment (6-mer frequency, TF over GST control)"
same,binding signal,SPIB,"1 fold enrichment (6-mer frequency, TF over GST control)"
same,binding signal,SPIC,"1.01 fold enrichment (6-mer frequency, TF over GST control)"
same,binding signal,ELF3,"1.01 fold enrichment (6-mer frequency, TF over GST control)"
same,binding signal,ETV7,"1.06 fold enrichment (6-mer frequency, TF over GST control)"
same,binding signal,ELF5,"1.24 fold enrichment (6-mer frequency, TF over GST control)"
same,binding signal,ETV6,"1.03 fold enrichment (6-mer frequency, TF over GST control)"
CGGGTT,binding signal,SPIC,"1 fold enrichment (6-mer frequency, TF over GST control)"
same,binding signal,SPDEF,"1.09 fold enrichment (6-mer frequency, TF over GST control)"
same,binding signal,ELF5,"1.02 fold enrichment (6-mer frequency, TF over GST control)"
TGCAGG,binding signal,ERG,"1.01 fold enrichment (6-mer frequency, TF over GST control)"
same,binding signal,SPI1,"1.03 fold enrichment (6-mer frequency, TF over GST control)"
same,binding signal,SPIB,"1.07 fold enrichment (6-mer frequency, TF over GST control)"
same,binding signal,ELK3,"1.03 fold enrichment (6-mer frequency, TF over GST control)"
same,binding signal,SPIC,"1.01 fold enrichment (6-mer frequency, TF over GST control)"
same,binding signal,ETV2,"1.03 fold enrichment (6-mer frequency, TF over GST control)"
same,binding signal,ERF,"1.01 fold enrichment (6-mer frequency, TF over GST control)"
same,binding signal,ETS2,"1.02 fold enrichment (6-mer frequency, TF over GST control)"

# Source: article PMC7862700, “An all-to-all approach to the identification of sequence-specific readers for epigenetic DNA modifications on cytosine”
